# Data: PubChem BioAssay (Tox21)
# Unmarked numbers belong to inactive results. Inconclusive results are not listed. A call without a number means that no potency is given here. Calls of active or inactive are those of the source. Unless noted, the call rests on the fitted dose curve.
# Assays:
# [1] = Nuclear factor erythroid 2-related factor 2/antioxidant responsive element (Nrf2/ARE) small molecule agonists: qHTS cell viability counter screen in human keratinocytes (AID 1919968; active means well fitted curve in the direction sought with a large enough effect in the repeat runs; an effect the other way counts as inactive or inconclusive; further: nearly all actives have a fitted effect of over 55% in size; further: potency means the concentration at half of the fitted maximal effect)
# Outline: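 KeratinoSens cells (HaCaT keratinocytes stably carrying an ARE-luciferase reporter) were seeded at 1,500 cells/well and rested 5 h at 37 C/5% CO2. They were then exposed to compounds in DMSO for 23 h. Viability was read by CellTiter-Fluor fluorescence after 1 h.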
# [2] = molecular target: Gonadotropin-releasing hormone receptor (Homo sapiens) (UniProt P30968); assay: Human gonadotropin-releasing hormone receptor (GnRHR) small molecule agonists, calcium flux assay in GnRHR-HEK293 cells (AID 1920063); further: nearly all actives have a fitted effect of over 35% in size
# Outline: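 HEK293 cells stably expressing human GnRHR were plated 18 h at 37 °C, loaded with calcium dye 1 h at 37 °C, then given compound in agonist mode; fluorescence (Ex/Em 480/540) read kinetically for 3 min at 1 s intervals.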
# [3] = molecular target: KiSS-1 receptor (Homo sapiens) (UniProt Q969F8); assay: Human kisspeptin (KISS1R) small molecule agonists, calcium flux assay in KISS1R-HEK293 cells (AID 1920064; active means well fitted curve in the direction sought with a large enough effect in the repeat runs; an effect the other way counts as inactive or inconclusive)
# Outline: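 HEK293 cells stably expressing human KISS1R were plated 18 h at 37 °C, loaded with calcium dye for 1 h at 37 °C, then given compound by pin tool. Fluorescence (Ex/Em 480/540) was read kinetically for 3 min.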
# [4] = G protein-coupled receptor (GPCR) small molecule agonists, calcium flux assay: HEK293 wild type cell line counter screen (AID 1920065)
# Outline: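 Cells were plated and cultured 18 h at 37 C/5% CO2, then loaded with calcium dye for 1 h at 37 C. Compounds in DMSO were pin-transferred in agonist mode, and fluorescence (Ex/Em 480/540) was read kinetically for 3 min at 1 s intervals.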
# [5] = p53 small molecule agonists, cell-based qHTS assay with human liver microsomes (AID 1963577)
# Outline: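 Compounds act here after metabolic activation: human liver microsomes and NADPH, both at 0.5 mg/mL final, were co-added to p53RE-bla cells. Incubation ran 16 h at 37 C, followed by LiveBLAzer detection.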
# [6] = p53 small molecule agonists, cell-based qHTS assay with rat liver microsomes (AID 1963578)
# Outline: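 Read-out is beta-lactamase reporter fluorescence (LiveBLAzer, 2 h, room temperature, dark) in p53RE-bla cells treated 16 h at 37 C with compound, rat liver microsomes and NADPH, both 0.5 mg/mL final.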
# [7] = p53 small molecule agonists, cell-based qHTS assay with human liver microsomes: qHTS cell viability counter screen (AID 1963579); further: nearly all actives have a fitted effect of over 45% in size
# Outline: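 Cells carrying the p53 response-element beta-lactamase reporter are treated for 16 h at 37 C with test compounds in the presence of human liver microsomes and NADPH (both 0.5 mg/mL final); ATP-based CellTiter-Glo luminescence then reports viability.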
# [8] = p53 small molecule agonists, cell-based qHTS assay with rat liver microsomes: qHTS cell viability counter screen (AID 1963580); further: nearly all actives have a fitted effect of over 45% in size
# Outline: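 HCT-116 p53RE-bla, 4,000 cells/well, 5 h pre-incubation; cpd + rat liver microsomes 0.5 mg/mL + NADPH 0.5 mg/mL (final); 16 h, 37 C; CellTiter-Glo, 30 min RT; luminescence.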
# [9] = p53 small molecule agonists, cell-based qHTS assay: qHTS cell viability counter screen (AID 1963581); further: nearly all actives have a fitted effect of over 45% in size
# Outline: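 p53RE-bla HCT-116 cells were exposed to compounds for 16 h at 37 C; after the beta-lactamase FRET read in the same wells, CellTiter-Glo was added and luminescence (intracellular ATP) read after 30 min at room temperature.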
# [10] = p53 small molecule agonists, cell-based qHTS assay (AID 1963582; active means well fitted activation curve with a large enough effect in the signal ratio in the repeat runs, not every such curve was filed as active; the % refers to the signal ratio)
# Outline: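 p53RE-bla beta-lactamase reporter cells rested 5 h at 37 C/5% CO2, then received compounds in DMSO by pin transfer and were incubated 16 h at 37 C. LiveBLAzer B/G FRET substrate was loaded for 2 h at room temperature before fluorescence reading.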
# [11] = molecular target: 5-hydroxytryptamine receptor 2A (Homo sapiens) (UniProt P28223); assay: 5-hydroxytryptamine receptor 2A (HTR2A) small molecule antagonists, cell-based qHTS assay (AID 1963586); further: nearly all actives have a fitted effect of over 45% in size
# Outline: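 Antagonist-mode intracellular calcium assay: DOI (4 nM) added after 5 min compound pre-incubation at room temperature to dye-loaded HTR2A-CHO cells. Fluorescence followed for 3 min, sampled every second.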
# [12] = molecular target: 5-hydroxytryptamine receptor 2A (Homo sapiens) (UniProt P28223); assay: 5-hydroxytryptamine receptor 2A (HTR2A) small molecule agonists, cell-based qHTS assay (AID 1963587); further: nearly all actives have a fitted effect of over 30% in size; further: potency means the concentration at half of the fitted maximal effect
# Outline: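 Kinetic calcium-flux fluorescence (2 min, 1 sec intervals) after compound addition in agonist mode. HTR2A-CHO cells were cultured 18 h, then dye-loaded 1 h at 37 C.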
# [13] = molecular target: Muscarinic acetylcholine receptor M1 (Homo sapiens) (UniProt P11229); assay: Cholinergic receptor muscarinic 1 (CHRM1) small molecule antagonists, cell-based qHTS assay (AID 1963588); further: nearly all actives have a fitted effect of over 40% in size; further: potency means the concentration at half of the fitted maximal effect
# Outline: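 CHRM1-CHO calcium-flux assay, antagonist mode. Cells were seeded 18 h, dye-loaded 1 h at 37 C and given compound for 5 min at RT, then acetylcholine was added at 50nM. FDSS fluorescence was read 3 min; 15 concentrations, three runs.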
# [14] = molecular target: Muscarinic acetylcholine receptor M1 (Homo sapiens) (UniProt P11229); assay: Cholinergic receptor muscarinic 1 (CHRM1) small molecule agonists, cell-based qHTS assay (AID 1963589); further: nearly all actives have a fitted effect of over 35% in size
# Outline: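 CHO cells stably expressing human CHRM1, seeded 18 h at 37 C/5% CO2, dye-loaded 1 h at 37 C, then given compound in agonist mode; intracellular calcium fluorescence read kinetically at 1 s intervals. Fifteen concentrations, three independent runs.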
# [15] = molecular target: Beta-2 adrenergic receptor (Homo sapiens) (UniProt P07550); assay: Adrenergic beta2 receptor (ADRB2) small molecule antagonists, cell-based qHTS assay (AID 1963592); further: series mostly up to about 92 µM; nearly all actives have a fitted effect of over 50% in size
# Outline: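 Cells (CHO, stable ADRB2 overexpression) incubated 18-20hr at 37C; compounds added from DMSO; agonist mix (1nM isoproterenol, 100uM IBMX, 25uM Ro-20-1724) added; 0.5hr RT; d2-cAMP and anti-cAMP-cryptate added; 1hr RT; 665/615 nm read.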
# [16] = molecular target: D(2) dopamine receptor (Homo sapiens) (UniProt P14416); assay: Dopamine D2 receptor (DRD2) small molecule agonists, cell-based qHTS assay (AID 1963594); further: nearly all actives have a fitted effect of over 35% in size
# Outline: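 cAMP accumulation in DRD2-HEK293 cells measured by HTRF after 1 h detection; compounds added 10 min before NKH477 (200nM […]) forskolin-analogue stimulation, 30 min at room temperature, with Ro20-1724 present at 0.1 mM final.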
# [17] = molecular target: D(2) dopamine receptor (Homo sapiens) (UniProt P14416); assay: Dopamine D2 receptor (DRD2) small molecule antagonists, cell-based qHTS assay (AID 1963595; active means well fitted inhibition curve with a large enough effect in the signal ratio in the repeat runs, with a control signal flat; the % refers to the signal ratio)
# Outline: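 HTRF cAMP read-out at 665 and 620 nm emission (340 nm excitation). Antagonist mode: compounds were tested against 12 nM quinpirole in DRD2-HEK293 cells, with 200 nM NKH477 raising cAMP and 0.1 mM Ro20-1724 blocking its breakdown.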
# [18] = cAMP Responsive Elements (CRE) small molecule agonists, cell-based qHTS assay (AID 1963590)
# Outline: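 CRE-bla HEK 293T cells in DMEM with 10% dialyzed FBS, NEAA, pyruvate and 25 mM HEPES were plated 18 h at 37 C/5% CO2, then exposed to compounds in DMSO for 3 h before LiveBLAzer B/G FRET substrate addition.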
# [19] = cAMP Responsive Elements (CRE) small molecule antagonists, cell-based qHTS assay (AID 1963591; active means well fitted inhibition curve with a large enough effect in the signal ratio in the repeat runs, not every such curve was filed as active; the % refers to the signal ratio)
# Outline: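 CRE-bla HEK293T cells were plated 18 h at 37 °C/5% CO2, pinned with compound in DMSO, then stimulated with NKH477 at 0.25 uM final for 3 h. LiveBLAzer B/G FRET substrate was added and plates incubated 2 h at room temperature.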
# [20] = molecular target: Beta-2 adrenergic receptor (Homo sapiens) (UniProt P07550); assay: Adrenergic beta2 receptor (ADRB2) small molecule agonists, cell-based qHTS assay (AID 1963593);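 further: CHO cells stably overexpressing human ADRB2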
# Outline: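 CHO cells stably over-expressing ADRB2 were plated overnight at 37C, then dosed with compounds plus a stimulation mix containing 100uM IBMX and 25uM Ro-20-1724 for 0.5hr at room temperature. cAMP was measured by HTRF competition, 1hr.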
# Sequence of 5-hydroxytryptamine receptor 2A (Homo sapiens) (P28223 whole entry, looked up): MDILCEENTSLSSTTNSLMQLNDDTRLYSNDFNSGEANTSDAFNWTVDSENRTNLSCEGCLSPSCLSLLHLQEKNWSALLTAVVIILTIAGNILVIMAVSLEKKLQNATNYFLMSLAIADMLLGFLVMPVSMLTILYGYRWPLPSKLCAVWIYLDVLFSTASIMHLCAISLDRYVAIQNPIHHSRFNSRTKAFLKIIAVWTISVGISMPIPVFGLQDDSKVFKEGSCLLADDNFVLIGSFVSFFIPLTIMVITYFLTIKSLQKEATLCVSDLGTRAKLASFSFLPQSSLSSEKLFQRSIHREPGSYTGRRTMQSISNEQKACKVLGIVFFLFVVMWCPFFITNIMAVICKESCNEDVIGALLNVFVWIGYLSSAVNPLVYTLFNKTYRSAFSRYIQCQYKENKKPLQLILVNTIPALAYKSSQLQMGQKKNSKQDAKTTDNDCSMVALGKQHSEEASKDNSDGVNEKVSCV
# Sequence of Muscarinic acetylcholine receptor M1 (Homo sapiens) (P11229 whole entry, looked up): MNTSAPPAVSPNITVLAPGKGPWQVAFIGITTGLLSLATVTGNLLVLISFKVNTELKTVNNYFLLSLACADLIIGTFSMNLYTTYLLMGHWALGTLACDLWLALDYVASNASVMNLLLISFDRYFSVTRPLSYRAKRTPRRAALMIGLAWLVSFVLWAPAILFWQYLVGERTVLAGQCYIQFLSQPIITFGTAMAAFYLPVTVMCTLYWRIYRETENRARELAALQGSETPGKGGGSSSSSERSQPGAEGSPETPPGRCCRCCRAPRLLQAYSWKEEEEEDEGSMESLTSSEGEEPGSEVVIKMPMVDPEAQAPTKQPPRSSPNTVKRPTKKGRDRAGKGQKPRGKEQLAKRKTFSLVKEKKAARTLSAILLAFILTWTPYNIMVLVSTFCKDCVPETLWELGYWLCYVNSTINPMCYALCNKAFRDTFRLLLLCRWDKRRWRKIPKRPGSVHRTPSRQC
# Sequence of Beta-2 adrenergic receptor (Homo sapiens) (P07550 whole entry, looked up): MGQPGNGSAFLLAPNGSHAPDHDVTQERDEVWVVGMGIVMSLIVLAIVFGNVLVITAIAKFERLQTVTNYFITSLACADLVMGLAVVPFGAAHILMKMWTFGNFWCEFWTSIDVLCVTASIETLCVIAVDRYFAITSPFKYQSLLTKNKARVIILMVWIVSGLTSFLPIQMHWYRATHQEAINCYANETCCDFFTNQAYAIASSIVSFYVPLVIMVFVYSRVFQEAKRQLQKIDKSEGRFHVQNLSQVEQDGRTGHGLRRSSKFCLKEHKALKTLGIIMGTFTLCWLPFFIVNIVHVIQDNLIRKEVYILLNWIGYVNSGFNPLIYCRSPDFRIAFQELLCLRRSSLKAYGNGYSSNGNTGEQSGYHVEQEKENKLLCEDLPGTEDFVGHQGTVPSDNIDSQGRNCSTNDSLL
# Sequence of Gonadotropin-releasing hormone receptor (Homo sapiens) (P30968 whole entry, looked up): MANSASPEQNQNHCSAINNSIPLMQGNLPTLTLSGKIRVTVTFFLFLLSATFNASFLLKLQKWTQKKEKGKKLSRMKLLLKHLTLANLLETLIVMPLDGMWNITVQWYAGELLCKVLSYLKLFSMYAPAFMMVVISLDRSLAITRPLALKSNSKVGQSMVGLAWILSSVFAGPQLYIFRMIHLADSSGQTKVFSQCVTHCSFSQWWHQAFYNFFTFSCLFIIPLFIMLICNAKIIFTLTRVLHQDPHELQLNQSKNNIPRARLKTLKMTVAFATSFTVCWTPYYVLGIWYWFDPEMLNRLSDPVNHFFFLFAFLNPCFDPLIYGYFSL
# Sequence of KiSS-1 receptor (Homo sapiens) (Q969F8 whole entry, looked up): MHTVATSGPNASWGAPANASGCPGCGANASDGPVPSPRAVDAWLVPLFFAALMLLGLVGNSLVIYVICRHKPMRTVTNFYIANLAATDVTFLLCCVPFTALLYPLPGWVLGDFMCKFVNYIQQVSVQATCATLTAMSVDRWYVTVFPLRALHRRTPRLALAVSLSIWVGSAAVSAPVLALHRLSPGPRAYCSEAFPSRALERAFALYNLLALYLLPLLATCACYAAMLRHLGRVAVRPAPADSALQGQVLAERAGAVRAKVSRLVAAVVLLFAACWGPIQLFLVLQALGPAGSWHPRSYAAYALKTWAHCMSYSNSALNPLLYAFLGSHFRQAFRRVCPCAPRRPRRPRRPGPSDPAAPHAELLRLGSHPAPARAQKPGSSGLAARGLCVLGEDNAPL
# Sequence of D(2) dopamine receptor (Homo sapiens) (P14416 whole entry, looked up): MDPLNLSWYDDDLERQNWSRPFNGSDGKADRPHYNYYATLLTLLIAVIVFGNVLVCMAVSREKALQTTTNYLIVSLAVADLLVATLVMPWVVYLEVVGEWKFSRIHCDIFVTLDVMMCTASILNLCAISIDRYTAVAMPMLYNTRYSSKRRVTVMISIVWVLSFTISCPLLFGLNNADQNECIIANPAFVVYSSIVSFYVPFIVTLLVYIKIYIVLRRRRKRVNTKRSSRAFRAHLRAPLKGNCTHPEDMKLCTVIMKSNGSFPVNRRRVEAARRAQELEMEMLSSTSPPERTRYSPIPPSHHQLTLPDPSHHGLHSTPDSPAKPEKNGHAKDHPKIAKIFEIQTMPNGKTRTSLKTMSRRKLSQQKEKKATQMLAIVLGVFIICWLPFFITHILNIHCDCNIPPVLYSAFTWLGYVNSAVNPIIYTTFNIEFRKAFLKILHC
Structure (SMILES),Potency [1],Potency [2],Potency [3],Potency [4],Potency [5],Potency [6],Potency [7],Potency [8],Potency [9],Potency [10],Potency [11],Potency [12],Potency [13],Potency [14],Potency [15],Potency [16],Potency [17],Potency [18],Potency [19],Potency [20]
NC1(c2ccc(-c3nc4ccn5c(=O)[nH]nc5c4cc3-c3ccccc3)cc2)CCC1,29.8 µM (active),inactive,inactive,inactive,inactive,inactive,inactive,inactive,inactive,inactive,inactive,26.8 µM (active),2.9 µM (active),inactive,inactive,inactive,inactive,–,–,–
CCc1cccc(N(C)C(N)=Nc2cccc3ccccc23)c1,inactive,inactive,inactive,inactive,inactive,inactive,inactive,inactive,inactive,inactive,–,–,inactive,inactive,inactive,inactive,inactive,inactive,inactive,inactive
CN(C)c1ccc(C=O)cc1,inactive,inactive,inactive,inactive,inactive,inactive,inactive,inactive,inactive,inactive,–,inactive,inactive,inactive,inactive,inactive,inactive,–,inactive,inactive
CC(=O)c1ccc(OCC(=O)N2CCCCC2)cc1,inactive,inactive,inactive,inactive,inactive,inactive,inactive,inactive,inactive,inactive,–,inactive,inactive,inactive,inactive,inactive,inactive,inactive,inactive,–
C[Si](Cl)(c1ccccc1)c1ccccc1,inactive,inactive,inactive,inactive,inactive,inactive,inactive,inactive,inactive,inactive,inactive,–,inactive,inactive,inactive,–,inactive,inactive,inactive,–
O=Cc1ccc(O)c(O)c1O,inactive,inactive,inactive,inactive,inactive,inactive,inactive,inactive,inactive,inactive,inactive,inactive,inactive,inactive,inactive,inactive,inactive,–,inactive,–
CC(C)C(O)(c1ccc(OC(F)(F)F)cc1)c1cncnc1 (stereo not given),inactive,inactive,inactive,inactive,inactive,inactive,inactive,inactive,inactive,inactive,inactive,inactive,–,–,inactive,inactive,–,–,–,inactive
Nc1cccc([N+](=O)[O-])c1,inactive,inactive,inactive,inactive,inactive,inactive,inactive,inactive,inactive,inactive,inactive,inactive,0.13 µM (active),–,inactive,inactive,inactive,inactive,inactive,inactive
